The list is not random: actives were taken first. Their share in the collection is about 4.6%.
VACV Venus inh: inhibitors of vaccinia virus (Venus reporter); AID 720580; 330,000 compounds, 0.46% hits; Potency, µM (top dose mostly 36.5 µM), actives largely listed as inhibitors; Vaccinia virus Venus reporter expression, fluorescence; calls by dose curve; tested in A549 cells; note: nearly all actives have a fitted effect of over 30% in size
HCV inhibitor: HCV inhibition; AID 651820; 340,000 compounds, 3.4% hits; Huh7.5.1 HCVcc-Cre infection, luciferase reporter, 44 h; Potency, µM (highest dose often 41.8 µM), actives largely listed as inhibitors; active = well fitted inhibition curve with a large enough effect; inconclusive = small, poorly fitted or top-dose-only effect, or another doubt; inactive = no such curve, though single readings can be large or run the other way
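Infectious HCVcc-Cre (~0.5 moi) was added to cells just after compound, with cells seeded 4 h earlier at 1,000 per well. Luciferase activity after 44 h culture reported infection; substrate was incubated 15 min at room temperature before reading.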
Lassa entry inh: inhibitors of Lassa virus binding or cell entry; Lassa virus pseudotype entry inhibition, cell reporter; Potency, µM (top dose mostly 37.9 µM), most hits filed as inhibitors; 300,000 compounds, 1.2% hits; AID 540256; calls by dose curve; tested in HEK293 cells; note: nearly all actives have a fitted effect of over 50% in size
Marburg entry inh: blocks Marburg virus binding to or entry into cells; 300,000 compounds, 1.8% hits; Marburg virus pseudotyped entry inhibition, cell reporter; Potency, µM (series often up to 37.8 µM), most hits filed as inhibitors; calls by dose curve; tested in HEK293 cells
Vaccinia mCherry: inhibitors of vaccinia virus infection (mCherry reporter signal); Vaccinia virus mCherry reporter infection, fluorescence; Potency, µM (titrated, usually from 36.5 µM), hits mostly inhibitors; 310,000 compounds, 0.63% hits; AID 720579; calls by dose curve; tested in A549 cells; note: nearly all actives have a fitted effect of over 35% in size
Numbers stand for hits; n = inactive; u = inconclusive; x = not tested or not shown; [ ] = another dose, or the depositor's remark.

SMILES	VACV Venus inh	HCV inhibitor	Lassa entry inh	Marburg entry inh	Vaccinia mCherry
O=C(NCC(c1ccco1)N1CCCCC1)c1ccc(COc2ccccc2)cc1 (centres undefined)	n	13µM	u	u	n
Cc1c(C)c2c(c(C)c1O)CCC(C)(CN1CCN(c3cc(N4CCCC4)nc(N4CCCC4)n3)CC1)O2 (centres undefined)	x	x	x	10µM	x
COc1ccc(CNC(=O)c2cc(C3CC3)nc3c2cnn3C(C)C)cc1	x	2.2µM	x	x	x
Cn1c(-c2ccncc2)nc2cc(C(=O)N3CCCC3c3nccs3)cc(NC(=O)C3CCC3)c21 (centres undefined)	n	x	x	x	n
CCc1sc(C(=O)Nc2nccs2)cc1C	n	n	u	u	n
COc1ccc(CCNC(=O)CCc2cn(Cc3ccc(C)cc3)c3ccccc23)c(OC)c1OC	n	x	n	x	n
COC(=O)c1c(C)c2c(C)cc3ccccn3c-2c1C(=O)OC	n	10µM	n	n	x
Nc1ccc2c3c(cccc13)-c1ccccc1-2	n	u	n	u	u
COc1ccc2c(c1)CC(C(=O)NCCN1CCN(c3cccc(Cl)c3)CC1)CO2 (centres undefined)	n	x	n	x	n
O=C(Nc1ccc(N2CCN(C(=O)c3ccc(Cl)cc3)CC2)cc1)c1ccc2c(c1)OCCO2	u	7.1µM	u	u	u
CC(C)Oc1ccc(-c2nc(NCC3CCCO3)c3ccccc3n2)cc1 (centres undefined)	n	11µM	u	u	n
CC(NC(=O)NNC(N)=S)(C(F)(F)F)C(F)(F)F	28µM	n	n	n	u
COc1ccc2[nH]c(=O)c(CN(CCO)S(=O)(=O)c3c(C)ccc4nsnc34)cc2c1	x	n	n	n	x
Cc1ccc(Nc2cc(C)nc(-n3nc(C)cc3C)n2)cc1	n[7.34 µM]	x	u	x	n[7.34 µM]
CCCN1C(=O)C2=NC(C3CCCC3)=NC2N(CCC)C1=O (centres undefined)	x	x	x	n	x
Cc1nc2ccccc2c2ncccc12	x	n	x	x	x
O=C(Nc1cccc(C(=O)N2CCN(c3cccc(Cl)c3)CC2)c1)c1ccccc1	x	14µM	x	x	x
COc1ccc(CCN2C(=O)C3C4C=CC(C3C2=O)C2C(=O)N(CCc3ccc(OC)c(OC)c3)C(=O)C42)cc1OC (centres undefined)	x	4.5µM	u	n	x
NS(=O)(=O)c1ccc2c(c1)C1C=CCC1C(C1CC=CCC1)N2 (centres undefined)	x	u	n	u	x
O=C1C=C(c2cccc3c2Oc2ccccc2S3)C[C@@H](c2ccc(Cl)cc2)C1	n	n	x	x	n
Cn1ccc2c(-c3ccc(F)cc3F)cc3c(c21)C1CCC3O1 (centres undefined)	x	x	n	x	x
CN1/C(=C\C(=O)c2ccco2)C(C)(C)c2ccccc21	n	11µM	u	n	n
CCOC(=S)SCC(=O)Nc1nc(-c2ccccc2)cs1	n	n	u	u	n
COc1cccc(Cc2nc3ccccc3nc2SCC(=O)NCc2ccc(C)cc2)c1	n	x	u	x	n
COc1ccc(C(=O)/C=C/c2cc(OC)c(O)c(OC)c2)c(F)c1	n	13µM	13µM	u	u
SMILES	VACV Venus inh	HCV inhibitor	Lassa entry inh	Marburg entry inh	Vaccinia mCherry
Cc1cccc(NC(=O)Cc2coc3ccc4ccccc4c23)n1	n	u	u	6.5µM	n
Cc1cc(C)c2nc(NCCCNC(=S)NCCCN(C)C)c(C#N)cc2c1	x	11µM	x	x	x
Cc1c(C)c2c(c(C)c1O)CC[C@@](C)(CCC[C@H](C)CCC[C@H](C)CCCC(C)C)O2	n	n	x	x	n
CC(C)Cn1c(N)c(C(=O)COC(=O)CC23CC4CC(CC(C4)C2)C3)c(=O)n(C)c1=O	u	6.3µM	1.8µM	8.9µM	x
CSc1ncccc1C(=O)NCC1Cc2cc(F)cc(-c3cncnc3)c2O1 (centres undefined)	n	x	x	x	n
COC(=O)[C@H](CC(C)C)NS(=O)(=O)NC(=O)OC(C)(C)C	n	x	x	x	n
COc1cc(C2C(C(=O)Nc3ccc(C)cc3C)=C(C)Nc3nc4ccccc4n32)cc(OC)c1OC (centres undefined)	n	x	n	n	n
COc1ccc(CNC(=O)c2ccc(N3CCC4(CC3)CC(c3ccc(Cl)cc3)=NO4)c([N+](=O)[O-])c2)cc1	n	0.89µM	x	x	n
CCC(CO)Oc1cc(NCc2ccc(OC)cc2)c2ncn(C(C)C)c2c1 (centres undefined)	n	u	x	x	n
Cc1cccc(N(C)C(=O)CSc2nc3ncccc3o2)c1	n	x	n	x	n
O=C(Nc1nc(-c2cc(Cl)sc2Cl)cs1)c1ccccc1	x	11.2µM	n	u	x
COc1ccc(C2NCCc3c2[nH]c2ccccc32)cc1COc1ccc(F)cc1 (centres undefined)	x	10µM	23.1µM	u	x
CCC(C)NS(=O)(=O)c1ccc(S(=O)(=O)Nc2cc3c(cc2C(C)=O)OCO3)cc1 (centres undefined)	n	14µM	n	n	n
COC(=O)c1ccc(CN2C(=O)[C@@]3(CC(C)=C[C@@H](COc4ccccc4)O3)c3ccccc32)cc1	x	x	x	n	x
